Test results from the supplement of paper PMC8728848.
This excerpt belongs to a sample that is enriched for the strongest signals.

Legend:
Experiment in all cases: glycan array binding signal (z-score within array); higher = stronger binding
Conditions in all cases: glycan notation: IUPAC condensed, linker removed
[1] = target: Man(a1-3)[Man(a1-6)]Man(a1-6)[Man(a1-3)]Man(b1-4)GlcNAc(b1-4)GlcNAc
Procedure, shortened: (§1)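 Glycan array data were curated from 3228 arrays in the Consortium for Functional Glycomics database and kept only where the protein sequence was available. Glycan names were converted to IUPAC-condensed notation, and columns mapping to the same glycan were averaged. The binding signal is a within-array Z-score, averaged across arrays of the same protein sequence at different concentrations or buffers and across linkers. Negative Z-scores can be read as non-binding.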

[2] = target: Man(a1-3)[Man(a1-6)]Man(b1-4)GlcNAc(b1-4)GlcNAc
Procedure, shortened: as §1

[3] = target: Neu5Ac(a2-3)Gal(b1-3)GalNAc(b1-4)[Neu5Ac(a2-3)]Gal(b1-4)Glc
Procedure, shortened: as §1

[4] = target: Neu5Ac(a2-3)Gal(b1-4)[Fuc(a1-3)]GlcNAc(b1-3)Gal(b1-4)[Fuc(a1-3)]GlcNAc(b1-3)Gal(b1-4)[Fuc(a1-3)]GlcNAc
Procedure, shortened: as §1

Neu5Ac(a2-6)Gal = target: Neu5Ac(a2-6)Gal
Procedure, shortened: as §1

[5] = target: Neu5Ac(a2-6)Gal(b1-4)GlcNAc(b1-2)Man(a1-3)[Neu5Ac(a2-6)Gal(b1-4)GlcNAc(b1-2)Man(a1-6)]Man(b1-4)GlcNAc(b1-4)GlcNAc
Procedure, shortened: as §1

[6] = target: Neu5Ac(a2-6)Gal(b1-4)GlcNAc(b1-2)Man(a1-3)[Neu5Ac(a2-6)Gal(b1-4)GlcNAc(b1-2)Man(a1-6)]Man(b1-4)GlcNAc(b1-4)[Fuc(a1-6)]GlcNAc
Procedure, shortened: as §1

[7] = target: Neu5Ac(a2-6)Gal(b1-4)GlcNAc(b1-2)Man(a1-6)[Man(a1-3)]Man(b1-4)GlcNAc(b1-4)GlcNAc
Procedure, shortened: as §1

[8] = target: Neu5Ac(a2-6)Gal(b1-4)GlcNAc(b1-3)GalNAc
Procedure, shortened: as §1

Neu5Ac(a2-6)GalNAc = target: Neu5Ac(a2-6)GalNAc
Procedure, shortened: as §1

[9] = target: Neu5Ac(a2-6)GalNAc(b1-4)GlcNAc6S
Procedure, shortened: as §1

Fuc(a1-2)Gal(b1-3)GalNAc = target: Fuc(a1-2)Gal(b1-3)GalNAc
Procedure, shortened: as §1

[10] = target: Fuc(a1-2)Gal(b1-3)GalNAc(b1-3)Gal
Procedure, shortened: as §1

[11] = target: Fuc(a1-2)Gal(b1-3)GlcNAc(b1-3)[Fuc(a1-3)[Gal(b1-4)]GlcNAc(b1-6)]Gal(b1-4)Glc
Procedure, shortened: as §1

[12] = target: Fuc(a1-2)Gal(b1-4)GlcNAc(b1-3)Gal(b1-4)GlcNAc(b1-3)Gal(b1-4)GlcNAc
Procedure, shortened: as §1

Fuc(a1-2)Gal6S(b1-4)Glc = target: Fuc(a1-2)Gal6S(b1-4)Glc
Procedure, shortened: as §1

[13] = target: Gal(a1-3)Gal(b1-3)[Fuc(a1-4)]GlcNAc(b1-2)Man(a1-3)[Gal(a1-3)Gal(b1-3)[Fuc(a1-4)]GlcNAc(b1-2)Man(a1-6)]Man(b1-4)GlcNAc(b1-4)GlcNAc
Procedure, shortened: as §1

[14] = target: Gal(b1-3)Gal(b1-4)GlcNAc(b1-2)Man(a1-3)[Gal(b1-3)Gal(b1-4)GlcNAc(b1-2)Man(a1-6)]Man(b1-4)GlcNAc(b1-4)GlcNAc
Procedure, shortened: as §1

[15] = target: Gal(b1-3)GalNAc(b1-3)Gal(a1-4)Gal(b1-4)Glc
Procedure, shortened: as §1

[16] = target: Gal(b1-3)GalNAc(b1-4)Gal(b1-4)Glc
Procedure, shortened: as §1

[17] = target: Gal(b1-4)GlcNAc(a1-6)Gal(b1-4)GlcNAc
Procedure, shortened: as §1

[18] = target: Gal(b1-4)GlcNAc(b1-2)Man(a1-3)Man(b1-4)GlcNAc(b1-4)GlcNAc
Procedure, shortened: as §1

[19] = target: Gal(b1-4)GlcNAc(b1-2)[Gal(b1-4)GlcNAc(b1-4)]Man(a1-3)[Gal(b1-4)GlcNAc(b1-2)Man(a1-6)]Man(b1-4)GlcNAc(b1-4)GlcNAc
Procedure, shortened: as §1

[20] = target: Gal(b1-4)GlcNAc(b1-2)[Gal(b1-4)GlcNAc(b1-4)]Man(a1-3)[Gal(b1-4)GlcNAc(b1-2)[Gal(b1-4)GlcNAc(b1-6)]Man(a1-6)]Man(b1-4)GlcNAc(b1-4)GlcNAc
Procedure, shortened: as §1

Gal3S(b1-3)GlcNAc = target: Gal3S(b1-3)GlcNAc
Procedure, shortened: as §1

Gal3S(b1-4)GlcNAc6S = target: Gal3S(b1-4)GlcNAc6S
Procedure, shortened: as §1

[21] = target: Gal3S(b1-4)[Fuc(a1-3)]Glc6S
Procedure, shortened: as §1

GalNAc(a1-3)GalNAc = target: GalNAc(a1-3)GalNAc
Procedure, shortened: as §1

Glc(b1-6)Glc = target: Glc(b1-6)Glc
Procedure, shortened: as §1

GlcA(b1-3)GlcNAc = target: GlcA(b1-3)GlcNAc
Procedure, shortened: as §1

[22] = target: GlcNAc(a1-4)Gal(b1-4)GlcNAc(b1-3)Gal(b1-4)Glc
Procedure, shortened: as §1

GlcNAc(b1-6)GalNAc = target: GlcNAc(b1-6)GalNAc
Procedure, shortened: as §1

[23] = target: Neu5Ac(a2-3)Gal(b1-3)GalNAc6S
Procedure, shortened: as §1

[24] = target: Neu5Ac(a2-3)Gal(b1-3)GlcNAc(b1-3)Gal(b1-4)GlcNAc
Procedure, shortened: as §1

[25] = target: Neu5Ac(a2-3)Gal(b1-3)GlcNAc6S
Procedure, shortened: as §1

[26] = target: Neu5Ac(a2-3)Gal(b1-4)GlcNAc(b1-2)Man(a1-3)[GlcNAc(b1-2)Man(b1-4)GlcNAc(b1-2)Man(a1-6)]Man(b1-4)GlcNAc(b1-4)GlcNAc
Procedure, shortened: as §1

[27] = target: Neu5Ac(a2-3)Gal(b1-4)[Fuc(a1-3)]GlcNAc(b1-6)[Gal(b1-3)]GalNAc
Procedure, shortened: as §1

[28] = target: Neu5Ac(a2-3)Gal6S(b1-4)[Fuc(a1-3)]GlcNAc
Procedure, shortened: as §1

[29] = target: Neu5Ac(a2-3)GalNAc(b1-4)GlcNAc
Procedure, shortened: as §1

[30] = target: Neu5Ac(a2-3)[GalNAc(b1-4)]Gal(b1-4)Glc
Procedure, shortened: as §1

B1: SalT (Orysata sativa) (protein)
chain: MTLVKIGLWGGNGGSAQDISVPPKKLLGVTIYSSDAIRSIAFNYIGVDGQEYAIGPWGGGEGTSTEIKLGSSEHIKEISGTHGPVYDLADIVTYLKIVTSANNTYEAGVPNGKEFSIPLQDSGHVVGFFGRSGTLIDAIGIYVHPILEQKLISEEDLNSAVDHHHHHH
- glycan array binding signal (z-score) [1]: 3.62
- glycan array binding signal (z-score) [2]: 4.94
- glycan array binding signal (z-score) [3]: -0.304
- glycan array binding signal (z-score) [4]: -0.305
- glycan array binding signal (z-score) (Neu5Ac(a2-6)Gal): -0.305
- glycan array binding signal (z-score) [5]: 2.81
- glycan array binding signal (z-score) [6]: 0.435
- glycan array binding signal (z-score) [7]: 4.96
- glycan array binding signal (z-score) [8]: -0.296
- glycan array binding signal (z-score) (Neu5Ac(a2-6)GalNAc): -0.307
- glycan array binding signal (z-score) [9]: -0.303

B2: Gal 1 (Canis lupus) (protein)
chain: MACGLVASNLSLKPGQCLRVQCEVVPEAKSFVLNLGKDGDNLCLHFNPRFEAHGDVNTIVCNSKDGGAWGEELRESAFPFQPGTVTEVCISFDQADLTIKLPDGYTFKFPNRLNLEAISYLAADGDMKIKCLAFD
- glycan array binding signal (z-score) (Fuc(a1-2)Gal(b1-3)GalNAc): -0.289
- glycan array binding signal (z-score) [10]: -0.33
- glycan array binding signal (z-score) [11]: 0.066
- glycan array binding signal (z-score) [12]: 0.432
- glycan array binding signal (z-score) (Fuc(a1-2)Gal6S(b1-4)Glc): -0.234
- glycan array binding signal (z-score) [13]: -0.274
- glycan array binding signal (z-score) [14]: 6.47
- glycan array binding signal (z-score) [15]: -0.328
- glycan array binding signal (z-score) [16]: -0.297
- glycan array binding signal (z-score) [17]: 2.97
- glycan array binding signal (z-score) [18]: 1.75
- glycan array binding signal (z-score) [19]: 5.5
- glycan array binding signal (z-score) [20]: 6.78
- glycan array binding signal (z-score) (Gal3S(b1-3)GlcNAc): 3.33
- glycan array binding signal (z-score) (Gal3S(b1-4)GlcNAc6S): 4.69
- glycan array binding signal (z-score) [21]: -0.286
- glycan array binding signal (z-score) (GalNAc(a1-3)GalNAc): -0.323
- glycan array binding signal (z-score) (Glc(b1-6)Glc): -0.343
- glycan array binding signal (z-score) (GlcA(b1-3)GlcNAc): -0.294
- glycan array binding signal (z-score) [22]: -0.318
- glycan array binding signal (z-score) (GlcNAc(b1-6)GalNAc): -0.33
- glycan array binding signal (z-score) [23]: -0.333
- glycan array binding signal (z-score) [24]: 1.66
- glycan array binding signal (z-score) [25]: -0.31
- glycan array binding signal (z-score) [26]: 3.31
- glycan array binding signal (z-score) [27]: -0.244
- glycan array binding signal (z-score) [28]: -0.322
- glycan array binding signal (z-score) [29]: -0.307
- glycan array binding signal (z-score) [30]: -0.292
- glycan array binding signal (z-score) (Neu5Ac(a2-6)Gal): -0.257
